Sampled rows, rich in hits. Any-hit rate of the full collection: about 4%.
Rv3671c inh: Rv3671c serine protease inhibitors, primary screen, biochemical, fluorescence polarization, M. tuberculosis H37Rv. hit rate 0.048% among 320,000. AID 2606, 2010. inhibition, % at 5.96 µM; in the data active means inhibition above about 38%;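 further: extracellular domain of Rv3671c used as enzyme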
Target sequence (P9WHR9 whole entry, looked up, the tested form may be a part): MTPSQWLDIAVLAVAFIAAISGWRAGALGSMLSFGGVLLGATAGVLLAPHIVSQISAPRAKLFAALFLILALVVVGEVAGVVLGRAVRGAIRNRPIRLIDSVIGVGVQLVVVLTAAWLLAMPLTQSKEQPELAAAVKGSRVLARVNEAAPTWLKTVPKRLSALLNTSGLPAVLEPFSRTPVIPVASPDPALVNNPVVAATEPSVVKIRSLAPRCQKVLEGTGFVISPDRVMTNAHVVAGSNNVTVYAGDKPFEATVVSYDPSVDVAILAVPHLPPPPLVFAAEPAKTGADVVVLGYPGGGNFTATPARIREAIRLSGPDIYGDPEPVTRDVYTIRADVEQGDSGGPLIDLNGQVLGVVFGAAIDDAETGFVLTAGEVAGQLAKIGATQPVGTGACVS
UGM FP inh: M. tuberculosis UGM enzyme inhibitors, primary screen, biochemical, fluorescence polarization, single point. UDP-galactopyranose mutase (Mycobacterium tuberculosis (strain ATCC 25618 / H37Rv)), …. purified UGM, fluorescence polarization probe displacement. inhibition, % at 10 µM. hit rate 0.06% among 320,000; in the data active means inhibition above about 10%, passing the limit was not always enough; inconclusive means no clear call, values can overlap the other calls
Mtb bLac sens: beta-lactam sensitization of Mtb H37Rv, H37Rv | M. tuberculosis H37Rv growth with meropenem, percent inhibition | inhibition, % at 25 µM | hit rate 0.27% among 330,000 | AID 434955, 2010; call rule not given here;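 further: growth measured after seven days incubation then overnight dye step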
RecA intein inh: Mtb RecA intein splicing inhibitors, primary screen, biochemical, fluorescence, HTS | Protein RecA (Mycobacterium tuberculosis (strain ATCC 25618 / H37Rv)), P9WHJ3 | cell-free RecA intein splicing | inhibition, % (test concentration not listed) | hit rate 0.75% among 290,000 | AID 2221, 2009; in the data active means inhibition above about 30%; inconclusive means no clear call, values can overlap the other calls
Mtb FBA inh: Mtb FBA enzyme inhibitors, primary screen, biochemical, fluorescence, strain H37Rv; Fructose-bisphosphate aldolase (Mycobacterium tuberculosis (strain ATCC 25618 / H37Rv)), …; purified M. tuberculosis FBA, fluorescence read-out; inhibition, % at 1 µM; hit rate 2.3% among 360,000; AID 588726, 2011; in the data active means inhibition above about 27%
GDH-TPI inh: GDH-TPI coupling enzyme inhibitors, primary screen, artefact control for M. tuberculosis FBA inhibitor project, biochemical, absorbance, full deck; GDH-TPI coupled enzyme counterscreen, NADH absorbance; hit rate 1.2% among 360,000; inhibition, % at 4.8 µM; in the data active means inhibition above about 30%
Numbers stand for hits.

`COc1ccc2[nH]cc(CCNC(=O)CS(=O)(=O)Cc3ccccc3)c2c1` gave Rv3671c inh inactive, UGM FP inh inactive, Mtb bLac sens inactive, RecA intein inh inactive, Mtb FBA inh inactive and GDH-TPI inh inactive.
Screening N=c1oc2cc(O)ccc2cc1C(=O)Nc1ccccn1 returned Rv3671c inh inactive, UGM FP inh inactive and Mtb bLac sens inactive.
CNC(=O)c1c(NC(=O)c2cc(-c3cc(C)c(C)cc3O)n[nH]2)sc2c1CCCC2 was read as Rv3671c inh inactive, UGM FP inh inactive, Mtb bLac sens inactive and RecA intein inh inactive.
O=C(C=Cc1ccccc1)c1cccs1 was read as Mtb FBA inh inactive and GDH-TPI inh 34.
COc1ccc(-c2nsc(C(=O)N(c3ccc(F)cc3)C(C(=O)NC3CCCC3)c3ccc(OC)cc3)c2N)cc1 (stereo not given) was read as Rv3671c inh inactive, UGM FP inh inactive, Mtb bLac sens inactive, RecA intein inh inactive, Mtb FBA inh inactive and GDH-TPI inh 31.1.
Screening CC(SCc1ccccc1)C(=O)Nc1ccc(F)cc1 (stereo not given) returned Rv3671c inh inactive, UGM FP inh inactive, Mtb bLac sens inactive, RecA intein inh inactive, Mtb FBA inh inactive and GDH-TPI inh inactive.
CN(C)S(=O)(=O)c1cccc(NC(=O)COC(=O)c2cc(-c3cccc(Br)c3)nc3ccccc23)c1 was read as Rv3671c inh inactive, UGM FP inh inactive, Mtb bLac sens inactive, RecA intein inh inactive, Mtb FBA inh inactive and GDH-TPI inh 32.
`O=C(c1cccs1)n1nc(-c2ccco2)nc1SCc1ccccc1` gave Rv3671c inh inactive, UGM FP inh inactive, Mtb bLac sens inactive and RecA intein inh inactive.
Cc1ccnc(Nc2nc(-c3ccc(O)cc3O)cs2)c1 was read as Rv3671c inh inactive, UGM FP inh inactive, Mtb bLac sens inactive, Mtb FBA inh inactive and GDH-TPI inh inactive.
`COc1ccc2cc3cc(C(=O)Nc4cc(OC)c(OC)c(OC)c4)oc3nc2c1` gave Rv3671c inh inactive, UGM FP inh inactive, Mtb bLac sens inactive, RecA intein inh inactive, Mtb FBA inh inactive and GDH-TPI inh inactive.
CCN(C(=O)c1cc2c(=O)n3ccccc3nc2n1CCCOC)C1CCCCC1 was read as Rv3671c inh inactive, UGM FP inh inactive, Mtb bLac sens inactive, RecA intein inh inactive, Mtb FBA inh 118 and GDH-TPI inh inactive.
O=C(COc1cc2oc(=O)c3c(c2cc1Cl)CCC3)NCc1ccncc1 was read as Rv3671c inh inactive, UGM FP inh inactive, Mtb bLac sens inactive, RecA intein inh inactive, Mtb FBA inh inactive and GDH-TPI inh inactive.
CN(C)S(=O)(=O)c1cccc(NC(=O)c2cc3c(=O)n4ccccc4nc3s2)c1 was read as Rv3671c inh inactive, UGM FP inh inactive, Mtb bLac sens inactive, RecA intein inh inactive, Mtb FBA inh inactive and GDH-TPI inh inactive.
CN1CCN(C(=O)c2cccc(-c3cccc4nccn34)c2)CC1 was read as Mtb FBA inh inactive and GDH-TPI inh inactive.
O=C(NCc1cccc(F)c1)c1cccc2c1C(=O)c1ccc(N3CCC(Cc4ccccc4)CC3)cc1S2(=O)=O was read as Rv3671c inh inactive, UGM FP inh 22, Mtb bLac sens inactive, Mtb FBA inh inactive and GDH-TPI inh inactive.
Nc1ccc(-c2nc3cc([N+](=O)[O-])ccc3o2)cc1 was read as Rv3671c inh inactive, UGM FP inh inactive, Mtb bLac sens inactive, RecA intein inh inactive, Mtb FBA inh inactive and GDH-TPI inh 41.6.
For Cc1c(/C=C(\C#N)C(=O)NCc2ccccc2)cc(C#N)n1C the results were Rv3671c inh inactive, UGM FP inh inactive, Mtb bLac sens inactive, RecA intein inh inactive, Mtb FBA inh inactive and GDH-TPI inh 35.
`COc1ccc(CCNC(=O)c2cc3c(=O)n4ccccc4nc3n(CC3CCCO3)c2=N)cc1` (stereo not given) gave Mtb FBA inh inactive and GDH-TPI inh inactive.
`O=C1NC(=O)C(=Cc2ccco2)S1` gave Mtb FBA inh inactive and GDH-TPI inh 38.
`O=[N+]([O-])c1ccc(O)c(C=NNc2ccc(S(=O)(=O)O)cc2)c1` gave Mtb FBA inh inactive and GDH-TPI inh 52.
For O=C(c1cccc(F)c1)N1CCN(c2cccc(Cl)c2)CC1 the results were Rv3671c inh inactive, UGM FP inh inactive, Mtb bLac sens inactive, RecA intein inh inactive, Mtb FBA inh inactive and GDH-TPI inh inactive.
Screening O=C(N1CCOCC1)N1CCN(c2ccccc2F)CC1 returned Rv3671c inh inactive, UGM FP inh inactive, Mtb bLac sens inactive, RecA intein inh inactive, Mtb FBA inh inactive and GDH-TPI inh inactive.
For COc1ccc(CCn2c(=N)c(S(=O)(=O)c3ccccc3)cc3c(=O)n4ccccc4nc32)cc1 the results were Rv3671c inh inactive, UGM FP inh inactive, Mtb bLac sens inactive, RecA intein inh inactive, Mtb FBA inh inactive and GDH-TPI inh inactive.
Screening Cc1ccc(S(=O)(=O)CCC(=O)OC(C)c2nnc(-c3cccs3)o2)cc1 (stereo not given) returned Rv3671c inh inactive, UGM FP inh inactive, Mtb bLac sens inactive, Mtb FBA inh inactive and GDH-TPI inh inactive.
Screening COc1ccc(/C=N/NC2=NS(=O)(=O)c3ccccc32)cc1OC returned Rv3671c inh inactive, UGM FP inh inactive, Mtb bLac sens inactive, RecA intein inh inactive, Mtb FBA inh inactive and GDH-TPI inh 34.9.
`O=C(COC(=O)c1ccc(O)cc1)NCC1CCCO1` (stereo not given) gave Rv3671c inh inactive, UGM FP inh inactive, Mtb bLac sens inactive, RecA intein inh inactive, Mtb FBA inh inactive and GDH-TPI inh inactive.
Screening c1ccc(COCCC2CO2)cc1 (stereo not given) returned Rv3671c inh inactive, UGM FP inh inactive, Mtb bLac sens inactive and RecA intein inh inactive.
CCCCCn1nc(-c2ccccc2)c2nc3ccccc3nc21 was read as Rv3671c inh inactive, UGM FP inh 37.7, Mtb bLac sens inactive, RecA intein inh inactive, Mtb FBA inh inactive and GDH-TPI inh inactive.
For Cc1cc(OCC(=O)N[C@@H](Cc2ccccc2)C(=O)O)c2c3c(c(=O)oc2c1)CCC3 the results were Rv3671c inh inactive, UGM FP inh inactive, Mtb bLac sens inactive, RecA intein inh inactive, Mtb FBA inh 137 and GDH-TPI inh inactive.
For CCN1C(=O)C(O)(CC(=O)/C=C/C=C/c2ccccc2)c2ccccc21 (stereo not given) the results were Rv3671c inh inactive, UGM FP inh inactive, Mtb bLac sens inactive, RecA intein inh inactive, Mtb FBA inh inactive and GDH-TPI inh 41.0.
`O=C(O)C(Oc1ccc2c(-c3ccccc3)cc(=O)oc2c1)c1ccccc1` (stereo not given) gave Rv3671c inh inactive, UGM FP inh inactive, Mtb bLac sens inactive, RecA intein inh inactive, Mtb FBA inh inactive and GDH-TPI inh inactive.
